Assay results taken from PubChem BioAssay AID488896 (Broad Institute, 2010).
Hit rate of the full screen: of about 320,000 compounds, about 3,100 (0.97%) were called active.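 Rule for the calls: active = mean replicate inhibition of at least 70% and a set share of replicates each scoring 70 or more; inconclusive = meets just one of the two criteria; inactive = fails both criteria.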 The full list was thinned out, with actives kept by preference.

Target: Scavenger receptor class B member 1 (Mus musculus) (UniProt Q61009)
Assay: inhibitors of SR-BI mediated HDL lipid uptake, primary screen, ldlA[mSR-BI] cells, fluorescence, single point (AID 488896);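 note: 0% = median of neutral control wells and 100% = median of positive control wells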
Settings: ldlA[mSR-BI] CHO cells, DiI-HDL uptake fluorescence, 3 h; at 12.5 µM; hits give high values

Scavenger receptor class B member 1 (Mus musculus), sequence (Q61009 whole entry, looked up): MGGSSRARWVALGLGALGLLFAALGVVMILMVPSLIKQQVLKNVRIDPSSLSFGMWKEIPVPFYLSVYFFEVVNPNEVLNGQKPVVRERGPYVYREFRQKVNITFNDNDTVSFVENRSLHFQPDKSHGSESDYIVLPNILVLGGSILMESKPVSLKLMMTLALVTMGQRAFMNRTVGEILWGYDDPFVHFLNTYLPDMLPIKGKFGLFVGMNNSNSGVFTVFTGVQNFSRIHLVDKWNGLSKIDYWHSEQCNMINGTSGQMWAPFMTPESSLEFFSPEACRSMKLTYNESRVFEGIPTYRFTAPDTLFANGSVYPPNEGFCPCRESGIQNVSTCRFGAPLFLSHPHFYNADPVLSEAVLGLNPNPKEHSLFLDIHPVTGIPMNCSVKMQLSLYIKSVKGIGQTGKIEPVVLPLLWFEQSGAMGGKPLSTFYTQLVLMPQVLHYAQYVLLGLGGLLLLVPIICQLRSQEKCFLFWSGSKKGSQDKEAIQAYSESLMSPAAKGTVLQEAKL

Compound	inhibition
O=c1c2ccccc2ncn1CCc1ccncc1	-5.47% (inactive)
COc1ccc(CCNC(=O)COc2cc(C)cc3oc(=O)c(C)c(C)c23)cc1OC	6.42% (inactive)
O=C(CSc1nnc(N2CCOCC2)n1-c1cccc(F)c1)N1CCN(c2ccccn2)CC1	0.884% (inactive)
COc1ccc(OC)c(Cc2cnc3nc(N)nc(N)c3c2C)c1	25.9% (inactive)
Cc1cccc(-c2nc(Nc3ccc(O)cc3)c3ccccc3n2)c1	74.9% (active)
COc1cc2[nH]c(O)c(C=O)c2cc1OC	-52% (inactive)
Cn1nc(-c2ccc(Cl)cc2)c2cc(C(=O)NCc3ccco3)sc21	90.1% (active)
c1ccc(CNc2ncnc3[nH]ncc23)cc1	-13.5% (inactive)
O=C(CSc1nnc(-c2c[nH]c3ccccc23)n1-c1ccc(F)cc1)NCc1ccco1	20.6% (inactive)
COc1ccc(/C=N/NC(=O)c2cc(-c3cccc(C)c3)nc3ccccc23)cc1O	66.3% (inactive)
CCCCCCC(=O)Nc1nc(C)c(-c2csc(Nc3cc(Cl)ccc3OC)n2)s1	97.4% (active)
Oc1cccc(CCc2ccccn2)c1	-0.288% (inactive)
c1ccc(C(=NNc2nc3ccccc3s2)c2ccccn2)cc1	40.5% (inactive)
CCOc1cc(C(=O)N(Cc2ccccc2)c2ccc(C)cc2)ccc1OCC(=O)N1CCOCC1	5.71% (inactive)
CCCN(CC(=O)Nc1ccccc1C)C(=O)c1ccc(OCC(=O)N2CCOCC2)c(OCC)c1	13.8% (inactive)
Cc1ccc(NS(=O)(=O)c2ccc(C)c(NC(=O)COc3ccc4ccccc4c3)c2)c(C)c1	78.5% (active)
CC(C)CN1CC(C)C(=O)N(c2ccccc2)C1=S (configuration not stated)	-3.77% (inactive)
Cc1cccc(S(=O)(=O)CC(=O)Nc2nc(-c3ccccc3)cs2)c1	-18% (inactive)
Cc1cc(C(=O)CSc2nc(N)cc(=O)[nH]2)c(C)n1Cc1ccco1	-21.5% (inactive)
COc1ccc(/C=C2/CCCc3ccccc3C2=O)cc1	12.7% (inactive)
O=C(O)c1ccc(Cn2cnc3c(=S)nc[nH]c32)cc1	-20.4% (inactive)
O=C(Nc1ccc(S(=O)(=O)N2CCOCC2)cc1)C1CCN(S(=O)(=O)c2ccc(Cl)cc2)CC1	-8.47% (inactive)
O=c1[nH]c(=S)[nH]c(O)c1/C=C1\C=Nc2ccccc21	-12.1% (inactive)

Compound	inhibition
O=C1C[C@@H]2c3c(cccc3CN1Cc1ccccc1)C[C@@H](O)[C@H]2O	-2.09% (inactive)
COCCOC(=O)c1[nH]c2c(c1C)C(=O)CC(c1ccc(OC)cc1)C2 (configuration not stated)	41.6% (inactive)
CCN1/C(=C\c2ccc3ccccc3[n+]2CC)Sc2cc(C)ccc21	55.6% (inactive)
CCC1([N+](=O)[O-])COC(c2ccc(C)cc2)OC1 (configuration not stated)	-12.8% (inactive)
Cc1cccc(C(=O)Nc2ccccc2N2CCN(c3ccc(F)cc3)CC2)c1	74.9% (active)
Cc1nc(Nc2ccccc2C)c2cnn(C)c2n1	-3.29% (inactive)
CN1C(c2ccc(F)cc2)=CS/C1=C(/C#N)c1nnc2n1-c1ccccc1SC2	32.2% (inactive)
NC(=O)C1CCN(C(=O)c2cc(S(=O)(=O)N3CCN(c4ccccc4)CC3)ccc2Cl)CC1	-3.45% (inactive)
CCOc1ccc(N/C=C/C(=O)c2cc(OC)c(OC)c(OC)c2)cc1	78.7% (active)
CN(C)c1ccc(Nc2c3c4c(cccc4n(C)c2=O)C(=O)c2ccccc2-3)cc1	99.9% (active)
CCCOC(=O)c1[nH]c2c(c1C)C(=O)CC(c1cccs1)C2 (configuration not stated)	59.1% (inactive)
COc1ccc(C(=O)Cn2nnc(-c3ccc(N4CCOCC4)cc3)n2)cc1OC	33% (inactive)
CCOc1ccc2c(c1)C(c1ccc(C)cc1)=NNC(c1ccc(C)cc1)=N2	85.5% (active)
CC1(C)C(=O)CCC2(C)C1=CCC1C2C(=O)CC2(C)C1CCC2(O)C(=O)CO (configuration not stated)	-7.32% (inactive)
Cc1cccc(C=CC(=O)c2ccc(Cl)cc2)c1	0.714% (inactive)
Cc1cc(N2CCCC2)ccc1NC(=O)COc1ccc(Cl)cc1	75.9% (active)
CCOc1cc(NS(=O)(=O)c2ccc(OC)cc2)c(OCC)cc1NC(C)=O	-2.12% (inactive)
Cn1cc(C(=O)c2ccc(Cl)cc2Cl)cc1C(=O)NN	25.2% (inactive)
COc1ccc(C(=O)Nc2ccc(N3CCC(C)CC3)cc2)cc1Br	94.5% (active)
CC(=O)Nc1ccc(C(=O)Nc2cc(S(=O)(=O)N3CCOCC3)ccc2N2CCOCC2)cc1	-8.12% (inactive)
COc1ccccc1NC(=O)c1ccc(C)s1	18% (inactive)
Cc1nc2ccc(NC(=O)c3cccc(S(=O)(=O)N4CCOCC4)c3)cc2s1	72.3% (active)
CCCOC(=O)c1[nH]c2c(c1C)C(=O)CC(c1cc(OC)c(OC)c(OC)c1)C2 (configuration not stated)	81.3% (active)

Compound	inhibition
O=C(Nc1cccc(S(=O)(=O)Nc2ccc(Cl)cc2)c1)c1ccc2c(c1)OCCO2	70.2% (active)
CC(C)C(=O)Nc1cccc(NC(=O)c2ccc([N+](=O)[O-])cc2Cl)c1	-2.31% (inactive)
C[C@@H]1ON(C)[C@H]2C[C@H]3c4cc(N5CCN(C)CC5)ccc4CCN3C(=O)[C@@H]12	-19.4% (inactive)
COc1ccc(-c2cc(C(=O)Nc3ccccc3O)c3ccccc3n2)cc1	41.1% (inactive)
N=C1c2ccccc2-c2ccccc21	-9.24% (inactive)
O=C(Oc1ccccc1Cl)c1ccc(N2CCOCC2)c([N+](=O)[O-])c1	1.4% (inactive)
O=C(NC1=CC(=O)c2ccccc2C1=O)c1ccccc1	2.35% (inactive)
COc1ccc(S(=O)(=O)N2CCC(C(=O)OCC(=O)c3ccccc3)CC2)cc1[N+](=O)[O-]	-14.3% (inactive)
COc1cc2c(cc1OC)C(Cc1cc(OC)c(OC)cc1[N+](=O)[O-])=NCC2	-13% (inactive)
Oc1ccc(-c2nc3ccccc3nc2-c2ccc(O)cc2O)c(O)c1	26% (inactive)
COc1cccc(C(=O)Nc2nnc(S(=O)(=O)N3CCCCC3)s2)c1	-13.3% (inactive)
CCOc1ccc(OCCSc2nc3ccccc3n2CC(=O)O)cc1	71.7% (active)
Cc1ccc(NC(=O)c2ccccn2)cc1S(=O)(=O)N1CCOCC1	-25.4% (inactive)
Cc1[nH]n(-c2ccccc2)c(=O)c1/C=N/NC(=O)c1ccoc1C	69.6% (inactive)
CCOC(=O)C/C(C)=N\Nc1ccc([N+](=O)[O-])cc1[N+](=O)[O-]	-9.86% (inactive)
CC(C)(C)C(=O)Nc1ccc(C(=O)N/N=C/c2ccccc2OC(=O)c2ccc(Cl)cc2Cl)cc1	94.1% (active)
CCN1C(=O)/C(=C\N2CCN(c3cccc(Cl)c3)CC2)SC1=S	8.1% (inactive)
Cc1csc(NC(=O)Nc2ccccc2[N+](=O)[O-])n1	2.45% (inactive)
O=C(Nc1ccc(NC(=O)c2ccc3c(c2)OCO3)cc1)c1cccc(Cl)c1	-14.8% (inactive)
COc1ccc(CC(=O)Nc2nc(-c3ccc(F)c(F)c3)cs2)cc1OC	29.1% (inactive)
COc1ccc(Cl)cc1C=CC=Nc1ccc(S(N)(=O)=O)cc1	-39.7% (inactive)
O=C1CC[C@@H]2CC3(C[C@@H]4CCN1[C@H]24)Nc1cc([N+](=O)[O-])ccc1NC3=NC1CCCCC1 (some centres not stated)	1.95% (inactive)
O=C(NN=C1CCC(=NNC(=O)c2cccnc2)CC1)c1cccnc1	-14% (inactive)

Compound	inhibition
O=C(N/N=C/c1ccccc1O)/C(=C/c1ccccc1)CCO	24.8% (inactive)
O=C(CC(=O)c1cccnc1)c1ccccc1	1.21% (inactive)
CCC1CCCCN1C(=S)Nc1ccc(C(C)=O)cc1 (configuration not stated)	-13.3% (inactive)
CCOC(=O)/C(C#N)=C/c1ccc(OCC(=O)Nc2ccccc2)c(OC)c1	-11.4% (inactive)
CN(C)C(=S)N=c1ssc(=S)n1Cc1ccco1	0.753% (inactive)
O=C(Nc1ccc2ccccc2c1[N+](=O)[O-])c1ccccc1	14.4% (inactive)
CC(C)(C)c1nnc2sc(SCC(O)=C(C#N)c3nc4ccccc4[nH]3)nn2c1=O	22.5% (inactive)
Brc1ccc(-c2csc(N/N=C/c3cccnc3)n2)cc1	37.2% (inactive)
O=[N+]([O-])c1ccc(NS(=O)(=O)c2ccccc2)c(Cl)c1	-84.4% (inactive)
Cn1cc(C2OC(=O)c3ccccc32)c2ccccc21 (configuration not stated)	3.47% (inactive)
COc1ccc(NC(=O)c2cccc(NC(=O)c3ccco3)c2)c(OC)c1	75.7% (active)
Nc1cc2c(cc1Br)-c1ccc(F)cc1C2=O	22.3% (inactive)
CCOc1cc(NC(=S)NCCCOC)c(OCC)cc1NC(=O)c1ccco1	28.5% (inactive)
COc1ccc(NC(=O)/C(N=Nc2cccc(S(=O)(=O)Nc3ccc(SC(F)F)cc3)c2)=C(\C)O)cc1	-19.4% (inactive)
CCOc1cc(N2CCOCC2)c(OCC)cc1NC(=O)c1ccc(C)s1	37% (inactive)
CCC(=O)Nc1ccc(C(=O)N2CCN(C(=O)c3ccco3)CC2)cc1	-9.2% (inactive)
Cc1c(NS(=O)(=O)c2cccc(C(=O)Nc3ccc(SC(F)F)cc3)c2)c(=O)n(-c2ccccc2)n1C	10.9% (inactive)
COc1ccccc1C(=O)NC(=S)Nc1ccccc1N1CCCCC1	49.6% (inactive)
COc1ccc(C(CNC(=O)c2cccc(S(=O)(=O)Nc3ccccc3Cl)c2)N2CCOCC2)cc1 (configuration not stated)	79.7% (active)
CN(C(=O)c1ccc(NC(=O)Cc2cccc(NC(=O)C3CCN(C(=O)c4ccccc4)CC3)c2)cc1)C1CC1	15% (inactive)
O=C1C(Cl)=C(Oc2ccccc2)C(=O)c2ccccc21	13.1% (inactive)
CS(=O)(=O)c1ccc2nc(NC(=O)c3ccc(Cl)nc3)sc2c1	32.9% (inactive)
Cc1cccc(CC2(O)C(=O)Nc3ccccc32)n1 (configuration not stated)	-13% (inactive)
